Source: PubChem
BoNT-F LC inh: BoNT F light chain protease inhibition. Multiplex microsphere protease cleavage assay, flow cytometry. inhibition, % at 10 µM. actives 0.22% (n = 360,000). AID 588497; in the data active = inhibition above about 35%, passing the limit was not always enough; inconclusive = no clear call, values can overlap the other calls; also: plate controls were buffer without enzyme for full effect and enzyme alone for no effect
MazF activator: MazEF (E. coli) toxin RNase activation. activation, % at 20 µM. actives 0.32% (n = 350,000). FAM/BHQ RNA-DNA oligo cleavage fluorescence, 5 h; in the data active = activation above about 50%
Target sequence (P0AE70 whole entry, looked up): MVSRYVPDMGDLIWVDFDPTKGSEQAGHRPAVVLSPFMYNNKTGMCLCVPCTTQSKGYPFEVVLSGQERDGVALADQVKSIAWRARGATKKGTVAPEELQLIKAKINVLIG
BoNT A protease: BoNT A light chain protease inhibition; multiplex microsphere protease substrate cleavage, flow cytometry; inhibition, % at 10 µM; actives 0.17% (n = 360,000); also: plate controls were buffer without enzyme for full effect and enzyme alone for no effect
Anthrax LF prot: inhibitors of Bacillus anthracis lethal factor protease. inhibition, % at 10 µM. P15917. actives 0.12% (n = 360,000). multiplex microsphere protease cleavage assay, LF. AID 588501; also: plate controls were buffer without enzyme for full effect and enzyme alone for no effect
Bead autofluor: compound fluorescence in toxin protease inhibitor counterscreen | compound autofluorescence counterscreen, microsphere flow cytometry; active compounds read high | fluorescence intensity (no concentration beside the values) | actives 3.1% (n = 360,000); in the data active = fluorescence intensity above about 16000; inconclusive = no clear call, values can overlap the other calls
* marks the source's active call; other numbers are inactive results; ? = inconclusive; nt = not tested or not shown. The list is not random: actives were taken first. Their share in the collection is about 3.6%. Rule as the data show it, unless noted: active = inhibition above about 30%; inconclusive = no clear call, values can overlap the other calls; inactive = below that.

SMILES	BoNT-F LC inh	MazF activator	BoNT A protease	Anthrax LF prot	Bead autofluor
CCOC(=O)C1CCN(C(=O)c2ccc3c(c2)OCO3)CC1	2	2	2	-1	22950*
N#Cc1c(NC(=S)NC(=O)Cc2cccs2)sc2c1CCCCC2	7	7	5	-4	20268*
CCCC(=O)N(CCN1CCOCC1)c1nc2c(OCC)cccc2s1	2	6	0	-3	5162
CC1=CC(=C(C#N)c2nc3ccccc3s2)C=C(C)N1c1ccc(F)cc1	15	-97	36*	20	3300
O=C(Nc1cccc(Cl)c1Cl)C1CCN(c2ncccn2)CC1	-12	6	-9	-1	22389*
Cc1ccc2c(c1)N(CC(=O)N1CCCCC1)C(=O)CO2	4	3	1	-8	3681
Cc1ccc2c(c1)N(CCC(=O)N1CCC3(CC1)OCCO3)C(=O)CO2	0	-1	0	-1	22602*
CCOC(=O)C1C(=O)NC(SCC(N)=O)=C(C#N)C1c1ccccc1OCC (stereo not given)	-5	-58	2	-1	9883
CC1=C(C#N)C(NC(=O)c2ccc(Cl)cc2)(C(F)(F)F)C(=O)N1 (stereo not given)	-4	4	-1	0	2092
COc1ccccc1CCNC(=O)CCNS(=O)(=O)c1ccc(NC(C)=O)cc1	-12	0	-4	2	6410
CC=CC1OCC(CC)C(CCC)O1 (stereo not given)	-6	7	0	0	2810
O=c1oc2cc(O)c(Cl)cc2c2ccccc12	-4	8	0	-1	2461
Cc1ccc(-n2c(=O)c(C#N)cc3c(=O)n4ccccc4nc32)cc1	10	-14	1	-1	2155
COc1cc(CN2CCC(C(=O)N3CCN(c4ccccc4F)CC3)CC2)cc(OC)c1OC	-3	4	-1	-2	16517*
Cc1ccc(OCCNC(=O)c2cccc(S(=O)(=O)NCc3ccccc3)c2)cc1	0	2	1	-1	6824
CC(C)c1ccccc1NC(=O)COC(=O)CCN1C(=O)/C(=C\C=C\c2ccccc2)SC1=S	6	48	40*	18	2544
COc1cc(OC)c(NC(=S)Nc2cccc(C(C)=O)c2)cc1Cl	2	-1	0	0	2551
COCCCNC(=O)CS(=O)(=O)Cc1nc(-c2cccc(OC)c2)oc1C	-4	7	-3	1	20516*
CCN(CC)S(=O)(=O)c1ccc(NC(=O)CCN2C(=O)C3CC=CCC3C2=O)cc1 (stereo not given)	5	-6	-5	2	?
CCN/N=C(\Cc1nc2ccccc2[nH]1)c1ccccc1	-12	-2	-1	-2	4382
O=C(O)c1ccc(N/N=C/C(Br)=C/c2ccccc2)cc1	-3	61*	0	6	3416
CC1(C)C(c2ccccc2)=NC(c2ccc(F)cc2)N1O (stereo not given)	0	0	0	-4	7918
COc1ccc2ccccc2c1CN1CCCC(CO)C1 (stereo not given)	-4	9	?	-14	22577*
O=C(c1ccc2c(c1)CCC2)N1CCN(Cc2c(F)cccc2Cl)CC1	6	5	0	-4	3986
CCOC(=O)c1csc(NC(=O)c2ccc3c(c2)OCCO3)n1	-1	4	1	0	4347
SMILES	BoNT-F LC inh	MazF activator	BoNT A protease	Anthrax LF prot	Bead autofluor
Cc1oc(C)c2c(=O)ccc3c(c12)OC(N)=C(C#N)C3c1ccccc1 (stereo not given)	-17	106*	3	3	4865
COc1cccc(CNC(=O)CCC2CCCN(C(=O)c3ccccc3N(C)C)C2)c1 (stereo not given)	3	-8	3	-1	4654
O=C(Nc1ccncc1)c1ccc(Cl)c(S(=O)(=O)N2CCCC2)c1	nt	-5	nt	nt	nt
COc1ccc(C=C2C=C(C(C)(C)C)C(=O)C(C(C)(C)C)=C2)cc1OC	25	10	86*	24	4135
CC(C)(C)c1ccc(-c2nnc(SCC(=O)O)n2N)cc1	3	-4	2	-2	22213*
NC(=O)c1c(NC(=O)c2ccccc2)sc2c1CCN(Cc1ccccc1)C2	-9	116*	0	-9	5985
CC(C)CN(C(=O)CSc1nc(N)cc(N)n1)C1CCS(=O)(=O)C1 (stereo not given)	-2	-1	0	-5	3788
Cc1c(C(=O)NNC(=S)Nc2ccc(S(N)(=O)=O)cc2)oc2ccccc12	-4	-2	-3	0	6130
COc1cc(Cl)c(NC2=CC(=O)C(=O)c3ccccc32)c(OC)c1	-8	2	0	0	3387
COc1ccc(S(=O)(=O)N2CCCCC2)cc1NC(=O)c1ccc(OC)c(OC)c1	-10	5	0	-2	5311
Cc1ccccc1CNc1ccc(C(CC(N)=O)NC(=O)c2ccc(Br)cc2)cc1[N+](=O)[O-] (stereo not given)	-6	81*	0	-2	4182
COc1ccc(C(=O)N2CCC(C)(C(=O)NS(=O)(=O)C3CC3)C2)cc1F (stereo not given)	0	nt	0	-3	3856
Cc1ccc(NC(=O)COC(=O)c2ccc(Cl)nc2)cc1S(=O)(=O)N1CCCCC1	13	-2	1	4	3148
CCOC(=O)c1cc(NC(=O)c2ccc(OC)cc2)c(=O)oc1-c1ccccc1	-2	-8	?	-4	22500*
O=C(N1CCCCC1)N1CCN(C(c2ccccc2)c2ccccc2)CC1	-6	-3	0	0	2160
COc1ccc(/C=C/C(=O)c2sc(-c3ccccc3)nc2C)cc1	-2	3	2	3	23221*
CCOc1ccc(S(=O)(=O)N2CCC(C(=O)NCc3ccccn3)CC2)cc1C	4	-9	3	-10	4118
CC(=O)Nc1ccc(S(=O)(=O)Nc2nc3ccccc3nc2N2CCc3ccccc3C2)cc1	-10	-4	1	-4	2885
COc1cccc(NC(=O)CN2CCC(C)CC2)c1	0	2	?	0	22557*
Cc1cc(O)c(C(C[N+](=O)[O-])c2ccc(Cl)cc2Cl)c(=O)o1 (stereo not given)	-8	-12	-7	-4	17730*
CC1=C(C(=O)OC(C)C)C(c2ccc(F)cc2)NC(=O)N1 (stereo not given)	-2	4	0	0	16191*
Cc1cc(C)n2nc(CNS(=O)(=O)c3ccc(C(C)(C)C)cc3)nc2n1	-2	nt	-1	-5	6180
COc1cccc(N2C(=O)NC(=O)C3(Cc4cc(C)ccc4N(C)C3)C2=O)c1 (stereo not given)	-8	-2	0	-1	2993
C[C@@H]1NC(=O)N[C@@H]1CCCCCC(=O)O	14	3	3	-1	1754
O=C(C1CCC(=O)N1Cc1ccccc1Cl)N1CCC2(CC1)OCCO2 (stereo not given)	8	6	5	0	20370*
CCOc1ccc(S(=O)(=O)n2cc(-c3ccc(F)cc3)c(N)n2)cc1	0	2	2	1	23064*
C=C(C1=CCN(S(=O)C(C)(C)C)[C@@H]1CCO)c1ccccc1 (stereo not given in full)	-7	-14	0	-4	3559
Cc1ccc(S(=O)(=O)N(C)C)cc1NC(=S)N(C)C1CCN(C)CC1	-1	-2	-2	-1	3943
CC(=O)OCCn1c2nc(=O)[nH]c(=O)c-2nc2cc(C)c(C)cc21	42*	480*	8	-10	2682
